Here are results for 10 molecules from publication PMC5540273 (PLoS ONE, 2017).

Common to all, as to settings: concentration: 1 μM, replicates: in singlicate; n = 1
Test [1] deals with T1, LKB1.
T1 construct: gene STK11

In test [2] the test system is T2, LOK.
T2 construct: gene STK10

Test [3] concerns LRRK2.
Test [4] relates to LTK.
For test [5], the system named is LYN.
Test [6] relates to T3, LZK.
T3 construct: gene MAP3K13

Test [7] deals with MAK.
The subject of test [8] is MAP3K15.
Test [9] relates to MAP3K1.
For test [10], the system named is MAP3K2.
In test [11] the test system is MAP3K3.
In test [12] the test system is MAP3K4.
In test [13] the test system is MAP4K2.
Test [14] concerns MAP4K3.
Test [15] relates to MAP4K4.
Test [16] relates to MAP4K5.
Test [17] has as its system MAPKAPK2.
For test [18], the system named is MAPKAPK5.
Test [19] has as its system MARK1.
For test [20], the system named is MARK2.
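Note: KINOMEscan kinase panel screen.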

Take `CC(=O)Nc1n[nH]c2ncc(-c3ccccc3)cc12` [SB-548492]: the “%Inh” value in test [1] is recorded as 25%; in [2], 0%; in [3] it was 0%; in test [4], 5%; in [5], 0%; in [6], 0%. Moreover, the “%Inh” value stood at 51% in [7]; 11% in test [8]; 27% in test [9]; 16% in test [10]; 37% in test [11]; 11% in test [12]. Moreover, the “%Inh” value in test [13] is on record as 25%; in [14], 0%; in test [15], 0%; in test [16], 4%; in test [17], 5%; in test [18], 8%. The “%Inh” value amounted to 11% in test [19] and 5% in [20].

As to `Cc1cc(N2CCC(NS(=O)(=O)c3ccc(F)cc3)CC2)nc(Nc2cccc(C#N)c2)n1.O=C(O)C(F)(F)F` [GSK1653537], the “%Inh” value in [1] worked out at 0%; in test [2], 0%; in [3] it was 20%; in [4] it was 5%; in [5], 0%; in [6] it was 0%. Further, the “%Inh” value is recorded as 17% in test [7]; 3% in [8]; 7% in test [9]; 60% in [10]; 0% in test [11]; 40% in test [12]. Also, the “%Inh” value worked out at 0% in test [13]; 0% in test [14]; 5% in test [15]; 3% in [16]; 23% in [17]; 0% in test [18]. Further, the “%Inh” value in test [19] and in test [20] was 0% in each case.

Take `C[C@@H]1CCN(C(=O)CO)C[C@@H]1N(C)c1ncnc2[nH]ccc12`: the “%Inh” value was found to be 0% in test [1]; 5% in [2]; 0% in test [3]; 27% in [4]; 8% in [5]; 10% in [6]. In addition, the “%Inh” value in [7] is 0%; in test [8] it was 0%; in test [9], 0%; in test [10], 0%; in test [11] it was 7%; in test [12] it was 5%. Moreover, the “%Inh” value in test [13], in [14], in test [15], in test [16], in [17] and in test [18] was 0% each time. For the same molecule, the “%Inh” value in [19] and in test [20] was 0% each time.

Regarding `CCC(CC)(CC)n1cnc2c(N)ncnc21` [SKF-97620], the “%Inh” value in test [1] is given as 70%; in test [2], 23%; in [3] it was 9%; in test [4], 6%; in test [5] it was 0%; in [6], 36%. Also, the “%Inh” value in [7] is reported as 12%; in [8], 24%; in test [9], 21%; in test [10], 40%; in test [11] it was 0%; in test [12] it was 0%. The “%Inh” value in test [13] was 25%; in test [14], 0%; in test [15], 0%; in [16] it was 0%; in [17], 0%; in [18], 10%. Besides, the “%Inh” value in test [19] turned out to be 24%; in test [20], 15%.

In the case of `O=C(Nc1ccccc1F)NC1CCN(c2ccnc(Nc3ccc(F)cc3)n2)C1` (centres unmarked) [GSK1379722], the “%Inh” value in [1] amounted to 0%; in test [2], 0%; in [3] it was 39%; in test [4], 0%; in [5], 0%; in test [6], 23%. Moreover, the “%Inh” value in test [7] was found to be 12%; in test [8], 0%; in test [9], 5%; in test [10], 1%; in test [11], 0%; in [12], 14%. For the same molecule, the “%Inh” value amounted to 0% in [13]; 0% in test [14]; 0% in test [15]; 0% in [16]; 18% in test [17]; 0% in [18]. Moreover, the “%Inh” value in test [19] and in [20] was 0% in each case.

Consider `O=C(CCO)NCCn1ccc2ncnc(Nc3ccc(Oc4cccc(C(F)(F)F)c4)c(Cl)c3)c21`, for which the “%Inh” value in [1] came to 39%; in test [2], 72%; in [3] it was 0%; in [4] it was 0%; in test [5], 8%; in [6], 0%. Moreover, the “%Inh” value in [7], in test [8], in test [9], in test [10], in [11] and in [12] was 0% each time. Also, the “%Inh” value in test [13] was 0%; in [14], 3%; in [15], 3%; in test [16], 0%; in test [17], 0%; in [18] it was 0%. The figures for the “%Inh” value in [19] and in [20] were 0% and 4%, respectively.

In the case of `CCc1nc(-c2cccc(N(C)S(=O)(=O)c3ccccc3)c2)c(-c2ccnc(Nc3ccc(N4CCN(C(C)=O)CC4)nc3)n2)s1` [GSK1645895], the “%Inh” value in test [1] was 4%; in [2] it was 15%; in test [3] it was 0%; in [4] it was 0%; in test [5] it was 4%; in test [6], 0%. Also, the “%Inh” value in test [7] was 22%; in test [8] it was 0%; in [9] it was 22%; in test [10], 0%; in [11], 0%; in [12], 18%. The “%Inh” value in test [13] amounted to 0%; in test [14], 0%; in test [15], 0%; in test [16], 17%; in test [17] it was 0%; in test [18], 0%. The “%Inh” value in test [19] is 0%; in test [20] it was 4%.

With `COC(=O)c1c(-c2ccccc2)c2cc(Cl)ccc2c(=O)n1Cc1ccc(S(C)(=O)=O)cc1`, the “%Inh” value in [1] is 0%; in [2], 4%; in [3], 2%; in test [4], 0%; in test [5], 20%; in test [6] it was 0%. Moreover, the “%Inh” value in test [7] is recorded as 5%; in test [8], 20%; in [9], 0%; in test [10] it was 0%; in test [11] it was 26%; in test [12], 0%. In addition, the “%Inh” value in test [13] came to 3%; in test [14] it was 13%; in test [15], 0%; in [16], 0%; in test [17], 24%; in [18], 0%. In addition, the “%Inh” value in test [19] and in [20] was 0% in each case.

Consider `Cc1cccc(-c2nc(Nc3ccc4[nH]nnc4c3)c3ccccc3n2)n1` [GW867587], for which the “%Inh” value in test [1] came to 0%; in test [2], 0%; in [3], 0%; in test [4], 13%; in [5], 0%; in test [6] it was 0%. In addition, the “%Inh” value in [7], in test [8], in [9], in [10], in [11] and in test [12] was 0% each time. For the same molecule, the “%Inh” value in [13], in test [14], in test [15], in test [16], in test [17] and in test [18] was 0% in each case. Further, the “%Inh” value in test [19] and in [20] was 0% throughout.

As for `FC(F)(F)c1cc(Nc2nccc(-c3c(-c4ccc(Cl)cc4)nn4ncccc34)n2)ccc1Cl` [GW829351], the “%Inh” value amounted to 0% in test [1]; 6% in test [2]; 0% in [3]; 0% in test [4]; 0% in test [5]; 0% in [6]. In addition, the “%Inh” value in test [7], in test [8], in test [9], in [10], in [11] and in test [12] was 0% each time. Besides, the “%Inh” value in [13], in test [14], in test [15], in test [16], in test [17] and in test [18] was 0% throughout. Moreover, the “%Inh” value in [19] and in [20] was 0% in each case.
